According to PubChem BioAssay (EPA / NIEHS):
The source made the active and inactive calls. Rule for the calls: active = hit-call score of the fitted dose curve at least 0.9, where 1 is the maximum; inactive = score below 0.9.

Assays:
[1] = ATG_CRE_CIS: Attagene CIS-FACTORIAL HepG2 Assay for human cAMP Responsive Element (CRE) binding protein 3 (AID 2282926); details: HepG2 CRE cis-reporter, Attagene multiplexed mRNA; actives raise or lower the signal
Summary of the method: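 Capillary electrophoresis of 6-FAM-labelled, HpaI-digested PCR products quantified reporter transcripts. These came from HepG2 transiently transfected with cis-element reporters and exposed to test chemicals for 24 hours, with DMSO defining baseline activity.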

[2] = molecular target: CCAAT/enhancer-binding protein beta (Homo sapiens) (UniProt P17676); assay: ATG_C_EBP_CIS: Attagene CIS-FACTORIAL HepG2 Assay for human CCAAT/Enhancer Binding Protein (C/EBP) beta (AID 2282927); details: HepG2 Attagene cis-factorial transcription factor reporter; actives raise or lower the signal
Summary of the method: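 Following a 24 h incubation with test chemical, transfected HepG2 cells yielded RNA whose reporter transcripts were quantified by RT-PCR and fluorescent capillary electrophoresis, with DMSO serving as baseline for bidirectional fitting.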

[3] = ATG_CMV_CIS: Attagene CIS-FACTORIAL HepG2 Assay for human CMV (Internal Marker) (AID 2282928); details: HepG2 CMV promoter reporter, transcription factor profiling; actives raise or lower the signal;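 note: endpoint acts as a background internal control marker rather than a target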
Summary of the method: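 24 h chemical treatment, HepG2 with transient multi-reporter transfection; RNA → oligo(dT) RT → PCR → 6-FAM extension → HpaI digest → CE fluorescence. Bidirectional fit, DMSO negative control.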

[4] = ATG_DR4_LXR_CIS: Attagene CIS-FACTORIAL HepG2 Assay for human Liver X Receptor (LXR), DR4 submotif (AID 2282929); details: HepG2 Attagene DR4 cis-reporter, mRNA transcription; actives raise or lower the signal
Summary of the method: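 Transiently transfected HepG2 liver cells; cis-regulated reporters; 24 h dosing. RT-PCR plus CE read-out of reporter mRNA. DMSO baseline, bidirectional curve fitting.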

[5] = molecular target: Aryl hydrocarbon receptor (Homo sapiens) (UniProt P35869); assay: ATG_Ahr_CIS: Attagene CIS-FACTORIAL HepG2 Assay for human Aryl Hydrocarbon Receptor (Ahr) (AID 2282930); details: HepG2 AhR cis-factorial reporter transcription; actives raise or lower the signal
Summary of the method: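 Values derive from bidirectional fitting against DMSO negative control. Underlying signal: cis-element reporter mRNA in transiently transfected HepG2, harvested 24 h post-dose and measured by RT-PCR plus capillary electrophoresis.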

[6] = ATG_AP_1_CIS: Attagene CIS-FACTORIAL HepG2 Assay for human Activator Protein 1 (AP-1) (AID 2282931); details: HepG2 Attagene cis-factorial AP-1 reporter mRNA; actives raise or lower the signal
Summary of the method: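 We transfected HepG2 cells transiently with a set of cis-regulated reporter transcription units, dosed them for 24 h, and quantified reporter mRNA via RT-PCR and capillary electrophoresis, scoring gain or loss of signal relative to DMSO.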

[7] = ATG_AP_2_CIS: Attagene CIS-FACTORIAL HepG2 Assay for human Activator Protein 2 (AP-2) (AID 2282932); details: HepG2 AP-2 cis-reporter, Attagene transcription factor profiling; actives raise or lower the signal
Summary of the method: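 Cells (HepG2) transfected with promoter-driven reporter constructs, treated 24 h. Total RNA reverse-transcribed, reporter cDNA PCR-amplified, FAM-labelled by primer extension, digested, resolved by capillary electrophoresis. Activity fitted both directions versus DMSO.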

[8] = ATG_BRE_CIS: Attagene CIS-FACTORIAL HepG2 Assay for human Bone Morphogenetic Protein (BMP) Response Element (BRE) (AID 2282933); details: HepG2 BMP response element reporter, Attagene transcription factor profiling; actives raise or lower the signal
Summary of the method: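 Multiplexed cis-reporter assay, HepG2, 24 h exposure. mRNA from reporter units quantified via RT-PCR/CE; DMSO baseline; bidirectional curve fit.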

[9] = molecular target: Retinoic acid receptor alpha (Homo sapiens) (UniProt P10276); assay: ATG_DR5_RAR_CIS: Attagene CIS-FACTORIAL HepG2 Assay for human Retinoic Acid Receptor Alpha (RARE), DR5 submotif (AID 2282934); details: HepG2 Attagene cis-factorial RARE DR5 reporter, mRNA; actives raise or lower the signal;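 for AC50: reporter responds to endogenous RAR alpha beta and gamma in HepG2 not RARA alone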
Summary of the method: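 Endpoint fitted in both directions relative to DMSO as negative control. It reflects DR5 cis-element reporter mRNA induction in transiently transfected HepG2 cells, measured 24 h after dosing through RT-PCR and fluorescent capillary electrophoresis.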

[10] = molecular target: Transcription factor E2F1 (Homo sapiens) (UniProt Q01094); assay: ATG_E2F_CIS: Attagene CIS-FACTORIAL HepG2 Assay for human E2F Transcription Factor 1 (AID 2282935); details: HepG2 Attagene cis-reporter, E2F reporter RNA transcripts; actives raise or lower the signal
Summary of the method: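 First, HepG2 cells were transfected with reporter transcription units. Next, they were dosed for 24 h. Then RNA was isolated, converted to cDNA, PCR-amplified, FAM-labeled, HpaI-digested and analyzed by capillary electrophoresis.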

[11] = ATG_E_Box_CIS: Attagene CIS-FACTORIAL HepG2 Assay for human Enhancer Box (E-box) (AID 2282936); details: HepG2 E-box cis-reporter transcription, actives raise or lower the signal
Summary of the method: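 Endogenous transcription factor activity was sensed in human HepG2 liver cells through transfected cis-promoter reporter units. After 24 h of dosing, total RNA was reverse-transcribed and reporter cDNA resolved by capillary electrophoresis.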

[12] = ATG_M_61_CIS: Attagene CIS-FACTORIAL HepG2 Assay for M61 Transcription Factor (Internal Marker) (AID 2282937); details: HepG2 Attagene CIS-FACTORIAL M61 internal marker reporter; actives raise or lower the signal
Summary of the method: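 Multiplexed reporter mRNA assay, HepG2 human hepatoma cells, 24 h treatment. Signal: FAM-labelled, HpaI-digested RT-PCR fragments by CE. Fit: bidirectional, baseline DMSO.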

[13] = ATG_EGR_CIS: Attagene CIS-FACTORIAL HepG2 Assay for human Early Growth Response 1 (EGR1) (AID 2282938); details: HepG2 Attagene CIS-FACTORIAL EGR reporter mRNA; actives raise or lower the signal
Summary of the method: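 Multiplexed cis-reporter system in human hepatoma HepG2 cells, transiently transfected. Cells are dosed for 24 h; reporter transcripts are amplified, fluorescently tagged and sized by capillary electrophoresis, with DMSO as negative control.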

[14] = ATG_M_19_CIS: Attagene CIS-FACTORIAL HepG2 Assay for M19 Transcription Factor (Internal Marker) (AID 2282939); details: HepG2 Attagene CIS-FACTORIAL M19 internal marker reporter; actives raise or lower the signal
Summary of the method: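 Signals come from fluorescence of labelled reporter-specific PCR fragments resolved by capillary electrophoresis, following 24 h treatment of HepG2 cells transfected with cis-promoter reporter units; activity was fitted in both directions relative to DMSO.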

[15] = ATG_ERE_CIS: Attagene CIS-FACTORIAL HepG2 Assay for Estrogen Response Element (ERE) (AID 2282940); details: HepG2 ERE cis-reporter, Attagene RNA transcript; actives raise or lower the signal
Summary of the method: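 Fluorescence of capillary-separated, FAM-labelled reporter cDNA fragments indicates reporter mRNA levels in HepG2 cells exposed to chemicals for 24 h. Transient transfection with cis-regulated units; data fitted in both directions against DMSO.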

Measured: AC50

Chain of CCAAT/enhancer-binding protein beta (Homo sapiens) (P17676 whole entry, looked up): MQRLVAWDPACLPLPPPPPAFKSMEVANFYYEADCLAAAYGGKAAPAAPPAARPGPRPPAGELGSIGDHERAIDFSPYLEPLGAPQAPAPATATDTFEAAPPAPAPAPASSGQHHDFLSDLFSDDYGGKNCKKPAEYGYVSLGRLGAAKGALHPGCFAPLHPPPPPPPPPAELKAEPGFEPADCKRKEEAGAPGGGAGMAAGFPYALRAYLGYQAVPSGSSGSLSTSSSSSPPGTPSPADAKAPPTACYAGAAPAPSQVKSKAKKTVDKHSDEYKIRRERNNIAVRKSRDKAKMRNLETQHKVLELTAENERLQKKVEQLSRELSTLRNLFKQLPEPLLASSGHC
Chain of Retinoic acid receptor alpha (Homo sapiens) (P10276 whole entry, looked up): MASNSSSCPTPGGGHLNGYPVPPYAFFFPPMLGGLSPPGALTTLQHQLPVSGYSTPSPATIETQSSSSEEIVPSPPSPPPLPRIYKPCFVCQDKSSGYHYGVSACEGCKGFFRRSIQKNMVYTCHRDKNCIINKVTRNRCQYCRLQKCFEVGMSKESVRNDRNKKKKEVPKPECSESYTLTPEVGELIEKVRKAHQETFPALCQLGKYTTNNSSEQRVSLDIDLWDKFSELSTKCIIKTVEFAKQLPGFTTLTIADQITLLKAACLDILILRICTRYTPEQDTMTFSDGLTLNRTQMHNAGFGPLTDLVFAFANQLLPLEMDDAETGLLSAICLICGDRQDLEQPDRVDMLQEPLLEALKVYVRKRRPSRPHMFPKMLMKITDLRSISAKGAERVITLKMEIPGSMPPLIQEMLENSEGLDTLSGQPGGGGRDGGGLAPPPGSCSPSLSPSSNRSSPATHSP
Chain of Aryl hydrocarbon receptor (Homo sapiens) (P35869 whole entry, looked up): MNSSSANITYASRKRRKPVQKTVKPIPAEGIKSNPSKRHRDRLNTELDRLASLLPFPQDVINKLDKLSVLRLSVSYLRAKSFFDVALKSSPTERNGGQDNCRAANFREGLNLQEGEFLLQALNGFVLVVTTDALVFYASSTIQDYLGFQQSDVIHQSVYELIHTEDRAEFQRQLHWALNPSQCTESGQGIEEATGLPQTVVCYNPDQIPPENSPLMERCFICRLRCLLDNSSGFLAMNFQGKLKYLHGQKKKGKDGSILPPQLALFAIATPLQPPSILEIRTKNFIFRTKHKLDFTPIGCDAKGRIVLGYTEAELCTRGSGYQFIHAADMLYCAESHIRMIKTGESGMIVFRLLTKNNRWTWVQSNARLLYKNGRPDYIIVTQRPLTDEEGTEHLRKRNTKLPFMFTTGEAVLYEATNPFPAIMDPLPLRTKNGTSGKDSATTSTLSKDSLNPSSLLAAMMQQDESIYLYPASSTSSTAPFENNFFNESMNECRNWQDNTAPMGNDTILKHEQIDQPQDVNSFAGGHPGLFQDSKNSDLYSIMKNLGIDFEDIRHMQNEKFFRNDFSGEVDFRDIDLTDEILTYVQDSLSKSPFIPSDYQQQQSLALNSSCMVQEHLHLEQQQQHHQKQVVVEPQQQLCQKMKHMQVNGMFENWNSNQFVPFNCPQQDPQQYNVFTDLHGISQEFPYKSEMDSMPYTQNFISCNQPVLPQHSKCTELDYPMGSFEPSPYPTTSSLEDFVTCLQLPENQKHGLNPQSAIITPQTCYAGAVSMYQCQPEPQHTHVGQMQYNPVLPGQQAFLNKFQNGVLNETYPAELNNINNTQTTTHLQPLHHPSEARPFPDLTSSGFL
Chain of Transcription factor E2F1 (Homo sapiens) (Q01094 whole entry, looked up): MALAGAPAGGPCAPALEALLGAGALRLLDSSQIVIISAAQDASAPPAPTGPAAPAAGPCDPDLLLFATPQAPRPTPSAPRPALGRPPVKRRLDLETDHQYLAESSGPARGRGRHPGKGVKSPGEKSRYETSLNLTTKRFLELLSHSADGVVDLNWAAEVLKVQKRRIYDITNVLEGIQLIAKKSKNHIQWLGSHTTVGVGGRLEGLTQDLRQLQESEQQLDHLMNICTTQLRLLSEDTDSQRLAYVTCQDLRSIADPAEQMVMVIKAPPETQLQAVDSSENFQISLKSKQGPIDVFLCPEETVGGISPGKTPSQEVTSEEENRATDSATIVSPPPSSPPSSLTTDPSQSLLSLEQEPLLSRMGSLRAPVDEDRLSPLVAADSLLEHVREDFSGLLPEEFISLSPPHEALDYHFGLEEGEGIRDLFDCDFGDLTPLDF

c1ccc2c(c1)Oc1ccccc1O2
active: [5] 0.667 µM
not listed: [15]
inactive: all other assays above

BrCC(Br)c1ccccc1 (centres undefined)
inactive: all assays above

CC(C)[N+](=O)[O-]
not listed: [15]
inactive: all other assays above

Nc1cccnc1
not listed: [15]
inactive: all other assays above

Brc1ccc(Oc2c(Br)cc(Br)cc2Br)c(Br)c1
not listed: [15]
inactive: all other assays above

COc1nn(C(=O)NS(=O)(=O)c2ccccc2OC(F)(F)F)c(=O)n1C
not listed: [15]
inactive: all other assays above

CCCCCCCCCCCCBr
active: [4] 48.2 µM
not listed: [15]
inactive: all other assays above

Clc1cc(C(Cl)(Cl)Cl)cnc1Cl
active: [4] 8.81 µM | [6] 12.6 µM | [10] 33.4 µM | [11] 4.54 µM | [13] 8.77 µM
inactive: all other assays above

Cc1cc(-c2cc(C)c(N)c(C)c2)cc(C)c1N
active: [3] 37.8 µM | [5] 0.776 µM
not listed: [15]
inactive: all other assays above

CCOC(=O)OC1=C(c2cc(C)ccc2C)C(=O)NC12CCC(OC)CC2 (centres undefined)
not listed: [15]
inactive: all other assays above

COC(=O)Nc1cccc(OC(=O)Nc2cccc(C)c2)c1
not listed: [15]
inactive: all other assays above

CCCCS(=O)(=O)Cl
not listed: [15]
inactive: all other assays above

Cc1cc(C(F)(C(F)(F)F)C(F)(F)F)ccc1NC(=O)c1cccc(I)c1C(=O)NC(C)(C)CS(C)(=O)=O
not listed: [15]
inactive: all other assays above

C=CCOC(N)=O
not listed: [15]
inactive: all other assays above

Cl[C@H]1OCCO[C@@H]1Cl
not listed: [15]
inactive: all other assays above

CC(c1ccccc1)(c1ccc(O)cc1)c1ccc(O)cc1
active: [4] 11.1 µM | [6] 7.98 µM | [11] 16.9 µM | [13] 12.3 µM
not listed: [15]
inactive: all other assays above

CCCCC(CC)COC(=O)Cl (centres undefined)
not listed: [15]
inactive: all other assays above

CC(C)(C)c1cc([N+](=O)[O-])cc(C(C)(C)C)c1O
active: [3] 1.77 µM | [6] 0.948 µM | [7] 16.3 µM | [8] 2.01 µM | [9] 2.85 µM
not listed: [15]
inactive: all other assays above
